# Source: PubChem BioAssay (NCI)
# About 83,000 compounds went through this panel and 20% of them were active in at least one assay; those are over-represented in the sample as a whole.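 The endpoint reported here, percent growth, reads 100 for growth as untreated, 0 for no net growth and -100 for all cells dead.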 Unmarked numbers belong to inactive results. Calls of active or inactive are those of the source. Rule for the calls: active = growth percent below 10; inactive = the rest.
# Legend:
# Assay in all cases: NCI-60 one-dose screen, 48 h (100 = growth as untreated, 0 = no growth, -100 = all killed)
# Settings in all cases: 10 µM unless noted
# [1] = system: T-47D breast
# [2] = system: BT-549 breast
# [3] = system: MDA-MB-435 melanoma
# [4] = system: SW-620 colon
# [5] = system: MCF7 breast
# [6] = system: HCT-116 colon
# [7] = system: HCC-2998 colon
# [8] = system: KM12 colon
Compound,growth [1],growth [2],growth [3],growth [4],growth [5],growth [6],growth [7],growth [8]
CC(/C=N/NC(N)=S)Cc1ccc(C(C)C)cc1 (configuration not stated),16.6%,64.1%,49.2%,63.5%,49.9%,51.4%,51.9%,89.5%
Nc1cccc2cccc([N+](=O)[O-])c12,113%,105%,108%,106%,86.6%,104%,103%,113%
CC1(O)CCCCCC1,97%,96.1%,103%,100%,96.8%,99.4%,98.8%,106%
COc1cc(/C=C/C(=O)CC(=O)/C=C/c2ccc(O)c(OC)c2)ccc1O,50.7%,13.9%,1.75% (active),23.1%,17%,0.952% (active),-74.8% (active),0.643% (active)
O=C1/C(=C/c2ccccc2)CCC/C1=C\c1ccccc1,82%,80.5%,13.2%,22%,30.7%,-79% (active),81.4%,10.1%
CN(C)CCSC1=Nc2ccc(Cl)cc2C(c2ccccc2Cl)N(C)C1 (configuration not stated),57.9%,76.4%,62.2%,87.4%,27.8%,65.1%,81%,61.6%
CC1(C)OC2C(COC(c3ccccc3)(c3ccccc3)c3ccccc3)OC(c3c[nH]c4c(N)ncnc34)C2O1 (configuration not stated),43.2%,77.5%,62.4%,63.9%,35%,46.7%,85.7%,50.3%
O=C(/C=C/C(Cl)(Cl)Cl)Nc1ccc(Cl)cc1,94.6%,102%,105%,110%,99.8%,104%,108%,132%
CCOC(=O)/C(=C\c1ccc2ccccc2c1)P(=O)(OCC)OCC,32.4%,39.8%,24%,2.35% (active),15.3%,4.87% (active),13.6%,39.2%
CN(C)c1ccc(/C=C/c2ccnc3ccccc23)cc1,43.1%,20.2%,2.49% (active),26.9%,19.9%,24.8%,72.1%,29.9%
CN(C)c1ccc(/C=C/c2cc[n+](C)c(/C=C/c3ccc(N(C)C)cc3)c2)cc1,-2.17% (active),18.9%,-48.7% (active),9.01% (active),-6.46% (active),9.38% (active),12.4%,-55.6% (active)
CCN(CC)CCNC(Cc1ccccc1)c1ccc(OCc2ccccc2)cc1 (configuration not stated),68.5%,76.8%,26.7%,77.2%,78.2%,49.9%,45.4%,80.7%
CN(C)c1ccc(C(C#N)(c2ccccc2)c2ccc(N(C)C)cc2)cc1,41.8%,72.9%,84.2%,43.3%,39.9%,30.8%,51.2%,65.5%
NC1=C(Br)C(=O)c2ncccc2C1=O,15.3%,-81.2% (active),-96.2% (active),-88.4% (active),-57.2% (active),-46.4% (active),26.9%,24.5%
Cc1ccc(NC2=CC(=O)C(=O)c3ccccc32)cc1,21.1%,-41.1% (active),-80.5% (active),-19.6% (active),-57.4% (active),-26.9% (active),28.4%,22.1%
O=C1C=CC(=O)N1c1ccccc1,99.8%,97.1%,109%,80.9%,106%,75.1%,98.7%,103%
COc1c(C)c2c(c(O)c1C/C=C(\C)CCC(=O)O)C(=O)OC2,44.7%,35.4%,30.1%,21.7%,23.9%,13.3%,33.3%,29.1%

Compound,growth [1],growth [2],growth [3],growth [4],growth [5],growth [6],growth [7],growth [8]
O=C1Nc2ccc(Br)cc2C1=O,96.2%,105%,98.3%,86%,91.5%,94.2%,111%,96.7%
Oc1ccc(Cl)cc1C(c1cc(Cl)ccc1O)C(Cl)(Cl)Cl,9.95% (active),44.9%,29.4%,4.62% (active),8.95% (active),-35.2% (active),-45.5% (active),-55.5% (active)
OC(c1cc(C23CC4CC(CC(C4)C2)C3)nc2c(Cl)cc(Cl)cc12)C1CCCCN1 (configuration not stated),-74.3% (active),37.7%,-66.1% (active),-68.1% (active),-80.7% (active),-84% (active),-71.7% (active),-91.4% (active)
CC(C)c1ccc(C(=O)OC2CCCC2)cc1,91.2%,97.5%,101%,99.7%,95.7%,92.3%,99%,99.9%
O=C(/C=C/c1ccccc1)c1ccccc1O,62.6%,70.5%,80.6%,75.1%,26.7%,62.9%,96.3%,28.2%
O=C1c2ccccc2Cc2cccc(Cl)c21,92.8%,93.3%,120%,112%,96.1%,97.4%,81%,106%
CC1(C)N=c2cc3c(cc2N1c1ccc(Cl)cc1)=Nc1ccccc1N3c1ccc(Cl)cc1,25.1%,44%,77.9%,53.5%,28.9%,-41.3% (active),36.9%,77%
COC(=O)Nc1nc2ccc(C3(c4ccc(F)cc4)OCCO3)cc2[nH]1,47.1%,47.5%,-53.3% (active),30.7%,15.7%,25.2%,16.7%,25.6%
CC(O)C(O)C(O)C(O)C(O)C(=O)NNc1ccccc1 (configuration not stated),76.4%,105%,86.4%,75.6%,88.1%,87.6%,95.1%,85.7%
O=S(=O)(O)c1cnccn1,78.6%,95.3%,105%,112%,98%,86.5%,102%,98.9%
CSc1nc(C)c(C(=O)CCN2CCN(c3ccccn3)CC2)s1,66.7%,113%,104%,100%,61.2%,105%,106%,106%
Oc1ccc(Br)cc1Sc1cc(Br)ccc1O,17.7%,43.8%,56.7%,64.1%,59.2%,34.3%,91.7%,92.9%
O=C1C=CC(=O)c2c(O)c(CO)c(CO)c(O)c21,96.3%,97%,83.5%,109%,96.9%,74.7%,108%,115%
CC1(C)CCCC2=C1C(=O)N(SC(Cl)(Cl)Cl)C2=O,66.9%,95.8%,92.1%,88%,67.3%,75.5%,96.5%,101%
C1=C(c2ccccc2)c2ccccc2C1,92.7%,99.1%,93.1%,97.8%,109%,95.8%,91%,96.3%
Cc1nc(Sc2nc3ccc([N+](=O)[O-])cc3s2)sc1C,27%,-10.4% (active),29.6%,11.5%,1.58% (active),2.1% (active),71.3%,36.6%
CN1CCC(CN2c3ccccc3Sc3ccccc32)C1 (configuration not stated),93.6%,89.4%,88.5%,93.7%,97.7%,77.6%,41.4%,97.2%
